According to PubChem BioAssay AID1159580 (chemical genetic matrix, 2015):
Several values for one entry are separate records, joined by “and”; a condition that tells them apart may be missing. Equal values may be shown once. About 2,000 (36%) of roughly 5,500 compounds were called active. Inconclusive results (about 18%) are left out. No stated cut-off is given here; in the data, active means normalized growth mostly below about 0.91 (no sharp cut-off); inconclusive means no clear call, values can overlap the other calls; inactive means mostly above about 0.92. This is one part of the list.

Experiment: chemical genetic growth profiling, strain panel (AID 1159580);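 further: tested at 20 µM; growth read once vehicle control cultures reached saturation at 30 °C; 1 = growth at the plate median or of vehicle wells; lower values mean less growth of the strain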
Settings: growth OD

Measured: normalized growth

CCn1cc(C(=O)O)c(=O)c2cc(F)c(N3CCNC(C)C3)c(F)c21 (stereo not given)
inactive: S. cerevisiae deletion strains, locus YJR075W, strain HOC1, active compounds read low 0.991 and 0.993 | S. cerevisiae deletion strains, locus YKL009W, strain mrt4, active compounds read low 0.979 | S. cerevisiae deletion strains, locus YKL068W, active compounds read low 0.981 | S. cerevisiae deletion strains, locus YKL085W, strain MDH1 (second series), active compounds read low 0.985 | S. cerevisiae deletion strains, locus YKL085W, strain MDH1, active compounds read low 0.985 | S. cerevisiae deletion strains, locus YKL160W, strain elf1, active compounds read low 0.943 | S. cerevisiae deletion strains, locus YKL190W, strain CNB1, active compounds read low 0.995 | S. cerevisiae deletion strains, locus YKR001C, strain vps1, active compounds read low 0.993 | S. cerevisiae deletion strains, locus YKR026C, strain gcn3, active compounds read low 0.996 | S. cerevisiae deletion strains, locus YKR091W, strain srl3, active compounds read low 0.982 | S. cerevisiae deletion strains, locus YLL001W, strain dnm1, active compounds read low 0.985 | S. cerevisiae deletion strains, locus YLL026W, active compounds read low 0.99 | S. cerevisiae deletion strains, locus YLL041C, strain sdh2, active compounds read low 0.975 | S. cerevisiae deletion strains, locus YLR027C, strain aat2, active compounds read low 0.992 | S. cerevisiae deletion strains, locus YLR039C, strain RIC1, active compounds read low 0.973 | S. cerevisiae deletion strains, locus YLR058C, strain SHM2, active compounds read low 0.995 | S. cerevisiae deletion strains, locus YLR102C, strain apc9, active compounds read low 0.986 | S. cerevisiae deletion strains, locus YLR113W, strain HOG1, active compounds read low 1.06 | S. cerevisiae deletion strains, locus YLR221C, strain rsa3, active compounds read low 1 | S. cerevisiae deletion strains, locus YLR258W, strain gsy2, active compounds read low 0.98 | S. cerevisiae deletion strains, locus YLR262C, strain YPT6 (second series), active compounds read low 0.996 | S. cerevisiae deletion strains, locus YLR262C, strain YPT6, active compounds read low 0.979 | S. cerevisiae deletion strains, locus YLR268W, strain sec22, active compounds read low 0.988 | S. cerevisiae deletion strains, locus YLR320W, strain mms22, active compounds read low 0.961 | S. cerevisiae deletion strains, locus YLR330W, strain CHS5, active compounds read low 0.982 | S. cerevisiae deletion strains, locus YLR342W, strain FKS1 (second series), active compounds read low 0.951 | S. cerevisiae deletion strains, locus YLR342W, strain FKS1, active compounds read low 0.957 | S. cerevisiae deletion strains, locus YLR357W, strain rsc2, active compounds read low 0.919 | S. cerevisiae deletion strains, locus YLR370C, strain arc18, active compounds read low 0.965 | S. cerevisiae deletion strains, locus YLR371W, strain rom2, active compounds read low 0.992 | S. cerevisiae deletion strains, locus YLR384C, strain iki3, active compounds read low 0.964 | S. cerevisiae deletion strains, locus YLR418C, strain cdc73, active compounds read low 0.892 | S. cerevisiae deletion strains, locus YML016C, strain PPZ1, active compounds read low 0.991 | S. cerevisiae deletion strains, locus YML032C, strain rad52, active compounds read low 0.994 | S. cerevisiae deletion strains, locus YML120C, strain ndi1, active compounds read low 0.993 | S. cerevisiae deletion strains, locus YML124C, strain tub3, active compounds read low 0.996 | S. cerevisiae deletion strains, locus YMR058W, strain fet3, active compounds read low 0.994 | S. cerevisiae deletion strains, locus YMR078C, strain ctf18, active compounds read low 0.982 | S. cerevisiae deletion strains, locus YMR125W, strain sto1, active compounds read low 0.961 | S. cerevisiae deletion strains, locus YMR129W, active compounds read low 0.971 | S. cerevisiae deletion strains, locus YMR205C, strain PFK2, active compounds read low 0.985 | S. cerevisiae deletion strains, locus YMR223W, strain ubp8, active compounds read low 0.976 | S. cerevisiae deletion strains, locus YMR231W, strain pep5, active compounds read low 0.984 | S. cerevisiae deletion strains, locus YMR263W, strain SAP30, active compounds read low 1 | S. cerevisiae deletion strains, locus YMR307W, strain GAS1, active compounds read low 1.01 | S. cerevisiae deletion strains, locus YNL067W, strain RPL9B, active compounds read low 1.03 | S. cerevisiae deletion strains, locus YNL071W, strain lat1, active compounds read low 0.977 | S. cerevisiae deletion strains, locus YNL128W, strain TEP1, active compounds read low 0.964 | S. cerevisiae deletion strains, locus YNL153C, strain GIM3, active compounds read low 1.06 | S. cerevisiae deletion strains, locus YNL175C, strain NOP13, active compounds read low 0.998 | S. cerevisiae deletion strains, locus YNL183C, strain NPR1, active compounds read low 0.962 | S. cerevisiae deletion strains, locus YNL197C, strain WHI3, active compounds read low 1 | S. cerevisiae deletion strains, locus YNL209W, strain ssb2, active compounds read low 0.965 | S. cerevisiae deletion strains, locus YNL224C, strain SQS1, active compounds read low 0.994 | S. cerevisiae deletion strains, locus YNL233W, strain BNI4, active compounds read low 1.03 | S. cerevisiae deletion strains, locus YNL248C, strain rpa49, active compounds read low 0.926 | S. cerevisiae deletion strains, locus YNL250W, strain rad50, active compounds read low 0.943 | S. cerevisiae deletion strains, locus YNL271C, strain bni1, active compounds read low 0.992 | S. cerevisiae deletion strains, locus YNL298W, strain CLA4, active compounds read low 0.988 | S. cerevisiae deletion strains, locus YNL307C, strain MCK1, active compounds read low 0.984 | S. cerevisiae deletion strains, locus YNL322C, strain KRE1 (second series), active compounds read low 0.964 | S. cerevisiae deletion strains, locus YNL322C, strain KRE1, active compounds read low 1.02 | S. cerevisiae deletion strains, locus YNR049C, strain mso1, active compounds read low 0.975 | S. cerevisiae deletion strains, locus YNR052C, strain pop2, active compounds read low 0.989 | S. cerevisiae deletion strains, locus YOL006C, strain TOP1, active compounds read low 1.08 | S. cerevisiae deletion strains, locus YOL012C, strain htz1 1.44 | S. cerevisiae deletion strains, locus YOL147C, strain pex11, active compounds read low 0.985 | S. cerevisiae deletion strains, locus YOR001W, strain rrp6, active compounds read low 1 | S. cerevisiae deletion strains, locus YOR061W, strain CKA2, active compounds read low 0.993 | S. cerevisiae deletion strains, locus YOR069W, strain VPS5, active compounds read low 0.988 | S. cerevisiae deletion strains, locus YOR070C, strain gyp1, active compounds read low 0.985 | S. cerevisiae deletion strains, locus YOR080W, strain dia2, active compounds read low 0.972 | S. cerevisiae deletion strains, locus YOR083W, strain WHI5 (second series), active compounds read low 0.992 | S. cerevisiae deletion strains, locus YOR083W, strain WHI5, active compounds read low 0.897 | S. cerevisiae deletion strains, locus YOR106W, strain vam3, active compounds read low 0.931 | S. cerevisiae deletion strains, locus YOR136W, strain idh2, active compounds read low 0.998 | S. cerevisiae deletion strains, locus YOR144C, strain elg1, active compounds read low 0.992 | S. cerevisiae deletion strains, locus YOR184W, strain ser1, active compounds read low 0.988 | S. cerevisiae deletion strains, locus YOR231W, strain MKK1, active compounds read low 1.04 | S. cerevisiae deletion strains, locus YOR265W, strain rbl2, active compounds read low 0.972 | S. cerevisiae deletion strains, locus YOR270C, strain vph1, active compounds read low 0.982 | S. cerevisiae deletion strains, locus YOR290C, strain snf2, active compounds read low 0.968 | S. cerevisiae deletion strains, locus YOR316C, strain cot1, active compounds read low 1 | S. cerevisiae deletion strains, locus YPL051W, strain arl3, active compounds read low 0.971 | S. cerevisiae deletion strains, locus YPL055C, strain LGE1, active compounds read low 0.985 | S. cerevisiae deletion strains, locus YPL078C, strain atp4, active compounds read low 0.957 | S. cerevisiae deletion strains, locus YPL106C, strain sse1, active compounds read low 0.939 | S. cerevisiae deletion strains, locus YPL240C, strain hsp82, active compounds read low 0.983 | S. cerevisiae deletion strains, locus YPL256C, strain CLN2, active compounds read low 1.04 | S. cerevisiae deletion strains, locus YPR119W, strain clb2, active compounds read low 0.993 | S. cerevisiae deletion strains, locus YPR141C, strain kar3, active compounds read low 0.985 | S. cerevisiae deletion strains, locus YPR163C, strain tif3, active compounds read low 0.986 | S. cerevisiae deletion strains, locus YPR167C, strain met16, active compounds read low 0.999 | S. cerevisiae deletion strains, strain wtn01, active compounds read low 0.998 | S. cerevisiae strains, strain wild type, active compounds read low 0.997
